High-throughput results (PubChem)
Most compounds without a hit are left out; they make up all but 2.3% or so of the library.
SENP8 block-1 – SENP8 protease inhibition; AID 2540; purified SENP8, Z-RLRGG-aminoluciferin cleavage, luminescence; inhibition, % at 10 µM; hit rate 1.2% among 330,000; Q96LD8; in the data active = inhibition above about 50%
SENP6 inh – blocks the human protease SENP6. Recombinant SENP6 catalytic domain, aminoluciferin luminescence. inhibition, % at 10 µM. Q9GZR1. hit rate 1.8% among 330,000;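 active = inhibition above about 50% at the single tested dose, limit read from the data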;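 also: plate controls were DMSO wells with enzyme for no effect and DMSO wells lacking enzyme for full effect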
SENP7 block – blocks the human protease SENP7 | recombinant SENP7, Z-RLRGG-aminoluciferin luminescence, 40 min | hit rate 1.5% among 330,000 | Q9BQF6 | AID 434973 | inhibition, % at 5 µM;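 active = inhibition above about 50% at the single test dose, limit read from the data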;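 also: plate controls were DMSO with enzyme for no effect and no enzyme buffer wells for full effect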
Target sequence (Q9BQF6 706-1050 limits assumed): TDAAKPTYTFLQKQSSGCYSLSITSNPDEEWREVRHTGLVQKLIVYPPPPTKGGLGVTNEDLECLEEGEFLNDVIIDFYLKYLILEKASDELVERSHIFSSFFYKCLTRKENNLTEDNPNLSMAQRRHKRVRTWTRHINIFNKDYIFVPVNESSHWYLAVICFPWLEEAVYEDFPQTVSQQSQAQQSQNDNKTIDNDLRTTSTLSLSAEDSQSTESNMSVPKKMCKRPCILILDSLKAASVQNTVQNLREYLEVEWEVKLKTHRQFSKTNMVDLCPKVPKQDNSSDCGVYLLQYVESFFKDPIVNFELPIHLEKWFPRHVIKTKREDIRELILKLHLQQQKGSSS
SENP8 block-2 – inhibitors of human SENP8 protease. inhibition, % at 20 µM. hit rate 0.64% among 360,000. recombinant SENP8, Nedd8 substrate fluorescence; in the data active = inhibition mostly above about 40%, no sharp cut-off; inactive = mostly below about 27%
HSP90 refold inh – HSP90 refolding inhibition in rabbit reticulocyte lysate; luciferase refolding luminescence, 3 h; inhibition, % at 5.6 µM; hit rate 0.91% among 290,000;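 active = inhibition above the screen-wide mean plus 3 SD, computed separately per campaign, cut at about 16% in these data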;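 also: 0% = DMSO wells and 100% = 60 µM geldanamycin wells; inhibitors lower the luminescence because luciferase stays unfolded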
LGR2 antag – inhibitors of bursicon-induced Drosophila LGR2 receptor cAMP signaling | hit rate 0.35% among 380,000 | HEK293 LGR2, CRE-luciferase, bursicon-stimulated, 4 h | inhibition, % at 9.99 µM | AID 720647;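 active = drop in luminescence signal, shown as inhibition above about 50% in the replicate tests, limit read from the data, passing the limit was not always enough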;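 also: agonist challenge used bursicon conditioned medium at about half maximal strength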
The depositor's hits bear a star.

For NC(=O)c1ccccc1NC(=O)/C=C/c1cccc(Cl)c1 the results were SENP8 block-1 3, SENP6 inh 31, SENP7 block 15, SENP8 block-2 18 and HSP90 refold inh -3.
`CCCC(=O)Nc1ccc2c(c1)C(=O)N(C)[C@H]1CC[C@H](CC(=O)Nc3cccc(F)c3)O[C@@H]1CO2` gave LGR2 antag -3.
For Cc1ccc(/C=C2\SC(=S)N(CC3CCCO3)C2=O)o1 (stereo not drawn) the results were SENP8 block-1 6, SENP6 inh 8, SENP7 block 7, SENP8 block-2 34, HSP90 refold inh 11 and LGR2 antag 13.
For O=C(Nc1cccc(F)c1)N1CC(=O)N2[C@H](CO)[C@H](c3ccc(-c4ccc(F)cc4)cc3)[C@H]2C1 the results were LGR2 antag 3.
Screening CO[C@H]1CN(C)C(=O)c2ccc(NC(=O)C3CC3)cc2OC[C@@H](C)N(Cc2ccc(F)cc2)C[C@H]1C returned LGR2 antag 9.
For CCCC(=O)Nc1ccc2c(c1)C(=O)N(C)[C@@H]1CC[C@@H](CC(=O)NCc3ccccc3F)O[C@@H]1CO2 the results were LGR2 antag -3.
COc1cc(C2Nc3cccc4cccc(c34)N2)cc(OC)c1O was read as SENP8 block-1 8, SENP6 inh 19, SENP7 block 98*, SENP8 block-2 58* and HSP90 refold inh -2.
Screening O=C(c1ccccc1)N1CCSc2sccc2C1=O returned SENP8 block-2 -5, HSP90 refold inh 8 and LGR2 antag 98*.
For C[C@H](CO)N1C[C@H](C)[C@@H](CN(C)C(=O)Nc2ccccc2)OCCCC[C@H](C)Oc2ccc(NC(=O)c3ccccc3)cc2C1=O the results were LGR2 antag -7.
`O=C(CSc1nnc2ccccn12)Nc1ccc2c(c1)OCO2` gave SENP8 block-1 -1, SENP6 inh 7, SENP7 block -2, SENP8 block-2 9, HSP90 refold inh -2 and LGR2 antag -22.
Screening CN(C)c1ccc(C=c2c3ccccc3n3c2cc(-c2ccccc2)[n+]3C)cc1 returned SENP8 block-2 -92 and LGR2 antag 91*.
For OC(COCC1COc2ccccc2O1)CN1CCN(c2ccccn2)CC1 (stereo not drawn) the results were SENP8 block-1 2, SENP6 inh -4, SENP7 block 0, SENP8 block-2 2, HSP90 refold inh 19* and LGR2 antag 1.
`CC1(C)CC(=O)C=C(NC2=CC3OC(c4ccccc4)OCC3OC2=O)C1` (stereo not drawn) gave SENP8 block-1 9, SENP6 inh 8, SENP7 block 5, SENP8 block-2 12, HSP90 refold inh 0 and LGR2 antag 86*.
`O=C(NCCc1c[nH]c2ccccc12)OCCCCOC(=O)NCCc1c[nH]c2ccccc12` gave SENP8 block-1 8, SENP6 inh 4, SENP7 block 9, SENP8 block-2 2 and LGR2 antag 84*.
Screening COCC(=O)Nc1ccc2c(c1)[C@@H]1C[C@H](CC(=O)NCc3cccc(F)c3)O[C@H](CO)[C@@H]1O2 returned LGR2 antag 8.
Screening CN(C)CCCN(C(=O)/C=C/c1cccs1)c1nc2c(F)cccc2s1 returned SENP8 block-2 -46, HSP90 refold inh 3 and LGR2 antag 56*.
For O=C(NCc1ccccn1)C1CCCN(S(=O)(=O)c2cc(Cl)ccc2Cl)C1 (stereo not drawn) the results were SENP8 block-2 43*.
Cc1ccc2nc(-c3ccc(NC(=O)COC(=O)c4ccc(Br)o4)cc3)sc2c1 was read as SENP8 block-1 3, SENP6 inh 41, SENP7 block 2, SENP8 block-2 -289, HSP90 refold inh 0 and LGR2 antag inconclusive.
COC1C=CC=C(C)C(=O)NC2=CC(=O)C(N)=C(CC(C)CC(OC)C(O)C(C)C=C(C)C1OC(N)=O)C2=O (stereo not drawn) was read as SENP8 block-2 57* and LGR2 antag 50.
O=C1NNC(c2ccccc2)=N/C1=C\c1ccccc1 was read as SENP8 block-1 5, SENP6 inh 2, SENP7 block 6, SENP8 block-2 47* and HSP90 refold inh 4.
Fc1ccc(N/N=C/c2ccncc2)c(F)c1 was read as SENP8 block-1 44, SENP6 inh 58*, SENP7 block 30, SENP8 block-2 1 and HSP90 refold inh -3.
